# In PMC7862700, “An all-to-all approach to the identification of sequence-specific readers for epigenetic DNA modifications on cytosine”:
# Columns and labels:
# Experiment in all cases: DAPPL (digital affinity profiling via proximity ligation, sequencing); 10 mM Tris-HCl pH 7.5, 50 mM NaCl, 1 mM DTT, 4% glycerol, room temperature, 30 min; GST-TFs on glutathione beads, 16-mer random dsDNA library, 0.1% formaldehyde crosslink after washing; high values mean tight binding
# FLI1 = target: T1, FLI1 (Homo sapiens, UniProt Q01543 1-452); settings: protein: recombinant; tags: N-terminal GST; dsDNA, one strand shown
# T1 sequence: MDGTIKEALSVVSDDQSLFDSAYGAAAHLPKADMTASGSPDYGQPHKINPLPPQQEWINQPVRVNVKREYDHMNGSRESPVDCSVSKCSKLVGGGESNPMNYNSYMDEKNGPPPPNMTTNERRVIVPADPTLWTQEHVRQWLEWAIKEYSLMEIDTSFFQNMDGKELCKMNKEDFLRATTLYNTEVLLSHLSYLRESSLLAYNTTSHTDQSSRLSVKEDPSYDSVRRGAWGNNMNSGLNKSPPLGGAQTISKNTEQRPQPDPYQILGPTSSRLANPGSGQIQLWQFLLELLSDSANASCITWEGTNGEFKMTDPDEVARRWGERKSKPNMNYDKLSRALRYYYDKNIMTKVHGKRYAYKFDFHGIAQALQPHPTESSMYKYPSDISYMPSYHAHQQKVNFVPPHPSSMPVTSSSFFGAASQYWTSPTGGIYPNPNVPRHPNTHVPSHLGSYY
# How it was run: (§1)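 Sequencing on an Illumina NextSeq500 followed washing, crosslinking with 0.1% formaldehyde, proximity ligation (BsaI/T4 ligase, 1 h, 37 °C) and PCR amplification of pools that had been incubated for 30 min at room temperature with 200 nmole of a random double-stranded 16-mer DNA library in Tris/NaCl/DTT/glycerol buffer. Each pool held DNA-barcoded human transcription factors, expressed in yeast as GST fusions and captured on glutathione beads, plus a tag-only sample. Binding signal is a hexamer's read frequency for a factor divided by its frequency in the tag-only sample.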
# ELK1 = target: T2, ELK1 (Homo sapiens, UniProt P19419 1-428); settings: protein: recombinant; tags: N-terminal GST; dsDNA, one strand shown
# T2 sequence: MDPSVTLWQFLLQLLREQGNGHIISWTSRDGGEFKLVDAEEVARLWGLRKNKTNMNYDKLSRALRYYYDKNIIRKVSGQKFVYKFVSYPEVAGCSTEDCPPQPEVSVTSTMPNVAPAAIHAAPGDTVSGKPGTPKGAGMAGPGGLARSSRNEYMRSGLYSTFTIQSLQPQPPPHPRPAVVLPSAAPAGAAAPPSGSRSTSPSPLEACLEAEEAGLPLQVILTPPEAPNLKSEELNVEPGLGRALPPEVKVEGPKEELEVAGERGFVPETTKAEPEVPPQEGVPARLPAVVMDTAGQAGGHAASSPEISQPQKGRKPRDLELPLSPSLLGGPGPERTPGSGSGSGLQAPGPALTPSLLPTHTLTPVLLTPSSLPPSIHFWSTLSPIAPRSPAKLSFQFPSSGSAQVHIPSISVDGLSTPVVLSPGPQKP
# How it was run: as §1
# GABPA = target: T3, GABPA (Homo sapiens, UniProt Q06546 1-454); settings: protein: recombinant; tags: N-terminal GST; dsDNA, one strand shown
# T3 sequence: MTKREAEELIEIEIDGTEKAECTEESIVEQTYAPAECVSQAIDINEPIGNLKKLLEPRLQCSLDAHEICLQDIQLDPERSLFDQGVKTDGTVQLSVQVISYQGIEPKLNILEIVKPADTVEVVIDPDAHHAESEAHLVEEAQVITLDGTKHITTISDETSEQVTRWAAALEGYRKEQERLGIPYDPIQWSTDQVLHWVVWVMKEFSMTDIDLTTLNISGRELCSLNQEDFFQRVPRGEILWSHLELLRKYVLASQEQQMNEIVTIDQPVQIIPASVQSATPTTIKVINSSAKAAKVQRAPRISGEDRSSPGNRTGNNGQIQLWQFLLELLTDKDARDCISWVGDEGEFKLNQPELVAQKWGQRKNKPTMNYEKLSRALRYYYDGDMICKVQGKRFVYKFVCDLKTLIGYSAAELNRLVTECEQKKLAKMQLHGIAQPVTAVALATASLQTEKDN
# How it was run: as §1
# ERG = target: T4, ERG (Homo sapiens, UniProt P11308 1-479); settings: protein: recombinant; tags: N-terminal GST; dsDNA, one strand shown
# T4 sequence: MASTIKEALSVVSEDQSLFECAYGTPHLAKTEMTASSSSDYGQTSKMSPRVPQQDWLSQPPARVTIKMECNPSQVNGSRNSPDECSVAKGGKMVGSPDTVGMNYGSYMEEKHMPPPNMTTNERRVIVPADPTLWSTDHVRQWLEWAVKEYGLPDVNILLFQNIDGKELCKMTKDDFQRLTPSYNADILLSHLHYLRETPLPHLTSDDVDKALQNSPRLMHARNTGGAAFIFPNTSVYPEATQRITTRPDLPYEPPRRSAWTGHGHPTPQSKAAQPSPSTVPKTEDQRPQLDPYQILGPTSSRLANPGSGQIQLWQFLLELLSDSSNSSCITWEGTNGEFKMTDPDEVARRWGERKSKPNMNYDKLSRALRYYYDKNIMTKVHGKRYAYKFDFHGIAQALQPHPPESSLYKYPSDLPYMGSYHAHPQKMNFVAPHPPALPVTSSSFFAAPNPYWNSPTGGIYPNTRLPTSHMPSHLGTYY
# How it was run: as §1
# ELF1 = ELF1 (Homo sapiens, UniProt P32519 1-619); settings: protein: recombinant; tags: N-terminal GST; dsDNA, one strand shown
# Chain of ELF1 (P32519 whole entry): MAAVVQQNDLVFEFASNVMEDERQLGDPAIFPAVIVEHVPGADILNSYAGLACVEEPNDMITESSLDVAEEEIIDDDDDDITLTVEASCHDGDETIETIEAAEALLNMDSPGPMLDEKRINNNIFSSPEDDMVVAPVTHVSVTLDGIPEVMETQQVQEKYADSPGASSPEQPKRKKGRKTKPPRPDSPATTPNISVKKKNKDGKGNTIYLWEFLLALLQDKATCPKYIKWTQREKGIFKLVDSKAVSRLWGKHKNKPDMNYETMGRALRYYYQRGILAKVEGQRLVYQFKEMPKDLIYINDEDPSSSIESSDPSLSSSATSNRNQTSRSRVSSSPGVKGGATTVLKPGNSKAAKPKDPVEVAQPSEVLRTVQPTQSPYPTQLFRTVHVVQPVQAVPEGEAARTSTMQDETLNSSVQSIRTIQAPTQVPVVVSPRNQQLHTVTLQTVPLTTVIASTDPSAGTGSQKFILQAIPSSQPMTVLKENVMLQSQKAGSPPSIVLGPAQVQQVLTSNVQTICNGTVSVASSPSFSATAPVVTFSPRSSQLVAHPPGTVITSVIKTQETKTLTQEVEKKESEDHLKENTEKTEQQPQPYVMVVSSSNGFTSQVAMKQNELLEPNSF
# How it was run: as §1
# EHF = target: T5, EHF (Homo sapiens, UniProt Q9NZC4 1-300); settings: protein: recombinant; tags: N-terminal GST; dsDNA, one strand shown
# T5 sequence: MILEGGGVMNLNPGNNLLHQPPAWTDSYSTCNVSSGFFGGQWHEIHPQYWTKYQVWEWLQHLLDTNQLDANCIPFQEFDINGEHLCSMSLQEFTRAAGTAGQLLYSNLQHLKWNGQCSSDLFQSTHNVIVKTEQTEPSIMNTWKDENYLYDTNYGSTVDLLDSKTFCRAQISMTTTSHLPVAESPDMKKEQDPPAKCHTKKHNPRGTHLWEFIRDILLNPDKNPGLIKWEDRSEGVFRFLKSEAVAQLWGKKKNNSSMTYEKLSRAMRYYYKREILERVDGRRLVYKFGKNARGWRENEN
# How it was run: as §1
# SPI1 = SPI1 (Homo sapiens, UniProt P17947 1-270); settings: protein: recombinant; tags: N-terminal GST; dsDNA, one strand shown
# How it was run: as §1
# SPIB = SPIB (Homo sapiens, UniProt Q01892 1-262); settings: protein: recombinant; tags: N-terminal GST; dsDNA, one strand shown
# Chain of SPIB (Q01892 whole entry): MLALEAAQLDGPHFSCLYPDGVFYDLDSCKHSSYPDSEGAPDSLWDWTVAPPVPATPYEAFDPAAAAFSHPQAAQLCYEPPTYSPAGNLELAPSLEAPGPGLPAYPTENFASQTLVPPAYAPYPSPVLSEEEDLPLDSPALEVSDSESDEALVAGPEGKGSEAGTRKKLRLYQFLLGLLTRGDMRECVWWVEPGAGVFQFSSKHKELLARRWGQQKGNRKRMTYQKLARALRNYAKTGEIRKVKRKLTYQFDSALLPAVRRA
# How it was run: as §1
# ELK3 = target: T6, ELK3 (Homo sapiens, UniProt P41970 1-407); settings: protein: recombinant; tags: N-terminal GST; dsDNA, one strand shown
# T6 sequence: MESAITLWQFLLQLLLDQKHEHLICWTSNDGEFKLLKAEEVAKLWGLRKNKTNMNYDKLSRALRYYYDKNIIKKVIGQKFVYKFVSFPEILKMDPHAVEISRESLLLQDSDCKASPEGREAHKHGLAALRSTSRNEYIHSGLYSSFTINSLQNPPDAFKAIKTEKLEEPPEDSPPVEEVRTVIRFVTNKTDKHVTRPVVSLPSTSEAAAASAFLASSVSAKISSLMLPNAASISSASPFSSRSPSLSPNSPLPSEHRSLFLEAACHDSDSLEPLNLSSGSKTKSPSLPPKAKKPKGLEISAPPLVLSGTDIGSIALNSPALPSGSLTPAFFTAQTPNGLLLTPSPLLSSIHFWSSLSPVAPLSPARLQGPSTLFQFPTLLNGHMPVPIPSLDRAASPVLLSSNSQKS
# How it was run: as §1
# FEV = target: T7, FEV (Homo sapiens, UniProt Q99581 1-238); settings: protein: recombinant; tags: N-terminal GST; dsDNA, one strand shown
# T7 sequence: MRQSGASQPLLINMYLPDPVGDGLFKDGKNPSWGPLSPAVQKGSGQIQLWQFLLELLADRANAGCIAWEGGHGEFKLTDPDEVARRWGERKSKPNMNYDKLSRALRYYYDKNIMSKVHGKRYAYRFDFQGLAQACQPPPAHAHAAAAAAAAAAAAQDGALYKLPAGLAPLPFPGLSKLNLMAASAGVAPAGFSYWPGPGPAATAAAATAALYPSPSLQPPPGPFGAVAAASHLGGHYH
# How it was run: as §1
# ETV5 = ETV5 (Homo sapiens, UniProt P41161 1-510); settings: protein: recombinant; tags: N-terminal GST; dsDNA, one strand shown
# Chain of ETV5 (P41161 whole entry): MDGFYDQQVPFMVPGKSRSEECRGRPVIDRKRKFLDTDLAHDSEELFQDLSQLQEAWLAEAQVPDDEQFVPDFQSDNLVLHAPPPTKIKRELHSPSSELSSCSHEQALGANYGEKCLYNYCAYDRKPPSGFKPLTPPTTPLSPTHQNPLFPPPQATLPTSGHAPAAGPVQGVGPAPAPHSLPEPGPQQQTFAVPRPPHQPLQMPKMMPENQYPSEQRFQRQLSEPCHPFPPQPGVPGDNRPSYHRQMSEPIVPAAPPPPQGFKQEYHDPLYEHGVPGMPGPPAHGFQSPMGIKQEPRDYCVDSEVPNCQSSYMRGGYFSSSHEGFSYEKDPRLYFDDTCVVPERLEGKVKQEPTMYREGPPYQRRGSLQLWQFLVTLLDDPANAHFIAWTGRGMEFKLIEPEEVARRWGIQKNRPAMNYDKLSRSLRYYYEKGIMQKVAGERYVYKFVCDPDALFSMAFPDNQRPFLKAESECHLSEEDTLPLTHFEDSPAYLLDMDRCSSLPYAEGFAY
# How it was run: as §1
# HSF1 = HSF1 (Homo sapiens, UniProt Q00613 1-529); settings: protein: recombinant; tags: N-terminal GST; chain copies: 3; dsDNA, one strand shown
# Chain of HSF1 (Q00613 whole entry): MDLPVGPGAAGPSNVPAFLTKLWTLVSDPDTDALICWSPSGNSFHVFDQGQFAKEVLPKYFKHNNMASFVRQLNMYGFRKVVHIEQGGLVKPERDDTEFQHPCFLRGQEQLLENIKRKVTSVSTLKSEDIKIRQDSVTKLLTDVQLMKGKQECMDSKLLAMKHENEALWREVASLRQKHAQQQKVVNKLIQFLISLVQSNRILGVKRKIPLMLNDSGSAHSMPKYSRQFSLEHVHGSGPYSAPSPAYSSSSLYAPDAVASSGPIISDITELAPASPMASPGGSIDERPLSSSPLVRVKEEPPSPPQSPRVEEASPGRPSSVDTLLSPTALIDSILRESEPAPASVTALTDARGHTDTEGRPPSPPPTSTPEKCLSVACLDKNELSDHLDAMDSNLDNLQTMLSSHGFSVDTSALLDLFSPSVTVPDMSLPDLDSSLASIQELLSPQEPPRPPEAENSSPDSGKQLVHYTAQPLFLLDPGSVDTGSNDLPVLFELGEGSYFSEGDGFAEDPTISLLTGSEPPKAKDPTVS
# How it was run: as §1
# SPIC = target: T8, SPIC (Homo sapiens, UniProt Q8N5J4 1-248); settings: protein: recombinant; tags: N-terminal GST; dsDNA, one strand shown
# T8 sequence: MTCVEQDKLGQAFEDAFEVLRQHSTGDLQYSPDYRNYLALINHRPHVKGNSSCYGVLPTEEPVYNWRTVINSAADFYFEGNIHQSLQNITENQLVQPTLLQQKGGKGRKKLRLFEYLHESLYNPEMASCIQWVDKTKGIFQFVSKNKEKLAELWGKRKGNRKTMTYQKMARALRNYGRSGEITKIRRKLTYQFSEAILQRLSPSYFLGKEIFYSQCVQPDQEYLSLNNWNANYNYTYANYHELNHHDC
# How it was run: as §1
# ELF4 = ELF4 (Homo sapiens, UniProt Q99607 1-663); settings: protein: recombinant; tags: N-terminal GST; dsDNA, one strand shown
# Chain of ELF4 (Q99607 whole entry): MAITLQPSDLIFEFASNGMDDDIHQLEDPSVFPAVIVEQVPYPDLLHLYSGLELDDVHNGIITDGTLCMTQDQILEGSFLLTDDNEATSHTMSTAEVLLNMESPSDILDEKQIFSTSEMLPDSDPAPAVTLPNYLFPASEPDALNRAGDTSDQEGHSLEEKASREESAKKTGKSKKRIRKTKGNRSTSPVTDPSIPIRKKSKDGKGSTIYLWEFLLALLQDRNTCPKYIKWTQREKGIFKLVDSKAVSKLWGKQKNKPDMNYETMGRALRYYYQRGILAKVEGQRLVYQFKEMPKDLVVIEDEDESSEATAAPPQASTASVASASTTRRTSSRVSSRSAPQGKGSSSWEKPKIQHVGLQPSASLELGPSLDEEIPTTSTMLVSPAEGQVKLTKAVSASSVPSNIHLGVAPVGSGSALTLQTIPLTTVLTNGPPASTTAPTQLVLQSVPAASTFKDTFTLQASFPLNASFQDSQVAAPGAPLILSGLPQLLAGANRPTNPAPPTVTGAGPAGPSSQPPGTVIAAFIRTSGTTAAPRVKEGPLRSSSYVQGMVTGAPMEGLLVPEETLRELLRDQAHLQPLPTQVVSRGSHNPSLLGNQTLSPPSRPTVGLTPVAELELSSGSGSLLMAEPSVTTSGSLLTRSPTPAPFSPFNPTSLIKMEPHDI
# How it was run: as §1
# ELK4 = target: T9, ELK4 (Homo sapiens, UniProt P28324-2 1-405); settings: protein: recombinant; tags: N-terminal GST; dsDNA, one strand shown
# T9 sequence: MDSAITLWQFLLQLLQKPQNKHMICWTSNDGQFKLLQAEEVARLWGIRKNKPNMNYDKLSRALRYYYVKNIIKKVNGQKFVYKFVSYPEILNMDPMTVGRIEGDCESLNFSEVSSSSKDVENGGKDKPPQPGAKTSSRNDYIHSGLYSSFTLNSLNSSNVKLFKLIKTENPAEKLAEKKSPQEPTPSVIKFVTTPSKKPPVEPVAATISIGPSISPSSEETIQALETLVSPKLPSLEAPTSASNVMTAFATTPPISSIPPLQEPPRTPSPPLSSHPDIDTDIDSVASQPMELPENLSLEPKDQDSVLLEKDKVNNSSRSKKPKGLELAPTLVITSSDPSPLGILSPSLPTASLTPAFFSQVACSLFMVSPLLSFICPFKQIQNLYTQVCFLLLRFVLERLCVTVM
# How it was run: as §1
# ETV2 = target: T10, ETV2 (Homo sapiens, UniProt O00321 1-342); settings: protein: recombinant; tags: N-terminal GST; dsDNA, one strand shown
# T10 sequence: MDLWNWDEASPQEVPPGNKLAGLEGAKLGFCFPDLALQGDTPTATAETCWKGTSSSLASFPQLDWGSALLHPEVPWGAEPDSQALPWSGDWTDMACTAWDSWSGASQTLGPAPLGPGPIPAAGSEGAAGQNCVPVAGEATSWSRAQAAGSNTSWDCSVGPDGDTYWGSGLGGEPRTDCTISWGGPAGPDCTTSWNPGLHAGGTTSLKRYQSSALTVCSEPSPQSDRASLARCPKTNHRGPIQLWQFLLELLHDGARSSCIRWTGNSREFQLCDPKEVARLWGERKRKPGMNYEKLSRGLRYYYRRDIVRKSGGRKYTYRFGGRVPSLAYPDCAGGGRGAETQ
# How it was run: as §1
# ELF3 = target: T11, ELF3 (Homo sapiens, UniProt P78545 1-371); settings: protein: recombinant; tags: N-terminal GST; dsDNA, one strand shown
# T11 sequence: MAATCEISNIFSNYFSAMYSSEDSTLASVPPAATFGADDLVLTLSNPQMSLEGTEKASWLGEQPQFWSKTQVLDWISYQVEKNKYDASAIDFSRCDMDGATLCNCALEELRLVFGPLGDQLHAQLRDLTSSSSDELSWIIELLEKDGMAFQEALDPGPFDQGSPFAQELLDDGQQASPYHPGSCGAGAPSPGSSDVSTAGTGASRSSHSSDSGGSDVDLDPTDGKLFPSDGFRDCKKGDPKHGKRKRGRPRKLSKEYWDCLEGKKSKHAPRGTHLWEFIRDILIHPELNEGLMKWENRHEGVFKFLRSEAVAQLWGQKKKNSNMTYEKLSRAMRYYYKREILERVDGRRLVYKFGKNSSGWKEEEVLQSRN
# How it was run: as §1
# CRX = CRX (Homo sapiens, UniProt O43186 1-299); settings: protein: recombinant; tags: N-terminal GST; dsDNA, one strand shown
# Chain of CRX (O43186 whole entry): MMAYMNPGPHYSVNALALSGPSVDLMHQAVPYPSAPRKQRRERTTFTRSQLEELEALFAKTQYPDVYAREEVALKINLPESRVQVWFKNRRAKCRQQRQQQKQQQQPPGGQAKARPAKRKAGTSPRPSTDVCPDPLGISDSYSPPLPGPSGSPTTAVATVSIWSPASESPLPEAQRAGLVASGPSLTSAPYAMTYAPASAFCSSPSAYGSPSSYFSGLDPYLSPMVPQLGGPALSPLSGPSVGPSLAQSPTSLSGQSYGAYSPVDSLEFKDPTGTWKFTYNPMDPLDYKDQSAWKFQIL
# How it was run: as §1
# ETV1 = ETV1 (Homo sapiens, UniProt P50549 1-477); settings: protein: recombinant; tags: N-terminal GST; dsDNA, one strand shown
# Chain of ETV1 (P50549 whole entry): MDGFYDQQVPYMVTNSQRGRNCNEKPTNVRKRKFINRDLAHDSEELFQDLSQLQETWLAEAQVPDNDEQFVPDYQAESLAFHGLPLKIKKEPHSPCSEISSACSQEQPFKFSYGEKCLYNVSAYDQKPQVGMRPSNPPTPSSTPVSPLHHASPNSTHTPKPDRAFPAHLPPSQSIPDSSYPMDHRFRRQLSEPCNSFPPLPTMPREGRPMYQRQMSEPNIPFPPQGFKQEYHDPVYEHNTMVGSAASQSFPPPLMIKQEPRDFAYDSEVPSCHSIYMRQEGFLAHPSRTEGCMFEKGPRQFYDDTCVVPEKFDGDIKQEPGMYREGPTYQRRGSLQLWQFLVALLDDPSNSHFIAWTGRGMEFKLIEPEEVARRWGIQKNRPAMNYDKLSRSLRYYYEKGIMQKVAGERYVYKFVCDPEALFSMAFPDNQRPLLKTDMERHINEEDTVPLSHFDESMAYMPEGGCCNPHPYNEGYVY
# How it was run: as §1
sequence,measurement,setting,value
CCCTAT,binding signal,FLI1,"1.33 fold enrichment (6-mer frequency, TF over GST control)"
same,binding signal,ELK1,"1.33 fold enrichment (6-mer frequency, TF over GST control)"
same,binding signal,GABPA,"1.32 fold enrichment (6-mer frequency, TF over GST control)"
same,binding signal,ERG,"1.32 fold enrichment (6-mer frequency, TF over GST control)"
same,binding signal,ELF1,"1.32 fold enrichment (6-mer frequency, TF over GST control)"
same,binding signal,EHF,"1.25 fold enrichment (6-mer frequency, TF over GST control)"
same,binding signal,SPI1,"1.45 fold enrichment (6-mer frequency, TF over GST control)"
same,binding signal,SPIB,"1.35 fold enrichment (6-mer frequency, TF over GST control)"
same,binding signal,ELK3,"1.46 fold enrichment (6-mer frequency, TF over GST control)"
same,binding signal,FEV,"1.39 fold enrichment (6-mer frequency, TF over GST control)"
same,binding signal,ETV5,"1.29 fold enrichment (6-mer frequency, TF over GST control)"
same,binding signal,HSF1,"1.13 fold enrichment (6-mer frequency, TF over GST control)"
same,binding signal,SPIC,"1.2 fold enrichment (6-mer frequency, TF over GST control)"
same,binding signal,ELF4,"1.37 fold enrichment (6-mer frequency, TF over GST control)"
same,binding signal,ELK4,"1.29 fold enrichment (6-mer frequency, TF over GST control)"
same,binding signal,ETV2,"1.33 fold enrichment (6-mer frequency, TF over GST control)"
same,binding signal,ELF3,"1.29 fold enrichment (6-mer frequency, TF over GST control)"
same,binding signal,CRX,"1.17 fold enrichment (6-mer frequency, TF over GST control)"
same,binding signal,ETV1,"1.37 fold enrichment (6-mer frequency, TF over GST control)"
